Reference: PubChem BioAssay (NCI)
Several values for one entry are separate records, joined by “and”; a condition that tells them apart may be missing. Equal values may be shown once. About 83,000 compounds went through this panel and 20% of them were active in at least one assay; those are over-represented in the sample as a whole.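 In brief: 96-well plates, 48 h treatment, single concentration, percent growth endpoint.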 Activity calls are given as the source filed them. The calls were made as follows: active = growth percent below 10; inactive = the rest.

How the values were obtained:
Assay in all cases: NCI-60 one-dose screen, 48 h (100 = growth as untreated, 0 = no growth, -100 = all killed)
NCI-H226 lung = details: 10 µM
NCI-H322M lung = details: 10 µM
HOP-62 NSCLC = details: 10 µM
NCI-H460 lung = details: 10 µM
A549/ATCC NSCLC = details: 10 µM
786-0 renal = details: 10 µM
DU-145 prostate = details: 10 µM
SF-268 CNS = details: 10 µM
SF-295 CNS = details: 10 µM
SF-539 CNS = details: 10 µM
HCT-15 colon = details: 10 µM
SNB-75 CNS = details: 10 µM
SNB-19 CNS = details: 10 µM
U251 CNS = details: 10 µM
PC-3 prostate = details: 10 µM
EKVX NSCLC = details: 10 µM
UO-31 renal = details: 10 µM
ACHN renal = details: 10 µM
HL-60(TB) leukemia = details: 10 µM unless noted
CCRF-CEM leukemia = details: 10 µM

SMILES | growth (NCI-H226 lung) | growth (NCI-H322M lung) | growth (HOP-62 NSCLC) | growth (NCI-H460 lung) | growth (A549/ATCC NSCLC) | growth (786-0 renal) | growth (DU-145 prostate) | growth (SF-268 CNS) | growth (SF-295 CNS) | growth (SF-539 CNS) | growth (HCT-15 colon) | growth (SNB-75 CNS) | growth (SNB-19 CNS) | growth (U251 CNS) | growth (PC-3 prostate) | growth (EKVX NSCLC) | growth (UO-31 renal) | growth (ACHN renal) | growth (HL-60(TB) leukemia) | growth (CCRF-CEM leukemia)
Cc1ccc(CNc2nc3ccc(OC/C(=C/F)CN)cc3o2)cn1 | 90.3% (inactive) | 105% (inactive) | 72.9% (inactive) | 93.7% (inactive) | 95.6% (inactive) | 92.3% (inactive) | 88.4% (inactive) | 89.8% (inactive) | 99.9% (inactive) | 94.9% (inactive) | 112% (inactive) | 55.5% (inactive) | 98.8% (inactive) | 110% (inactive) | 98.3% (inactive) | 61.7% (inactive) | 58.4% (inactive) | 99% (inactive) | 141% (inactive) | 105% (inactive)
COc1cc2c(cc1OC)[C@@H]1N(CC2)C(=O)c2ccccc2[C@@]1(C)C(=O)O | 111% (inactive) | 102% (inactive) | 108% (inactive) | 109% (inactive) | 111% (inactive) | 99.9% (inactive) | 110% (inactive) | 110% (inactive) | 101% (inactive) | 105% (inactive) | 101% (inactive) | 108% (inactive) | 98.4% (inactive) | 106% (inactive) | 104% (inactive) | 103% (inactive) | 97.3% (inactive) | 110% (inactive) | 104% (inactive) | 105% (inactive)
C/C=C/CC(C)C(O)[C@H](NC(=O)[C@@H]1CCCN1C(=O)C(C)(C)NC(=O)CCCCCCC)C(=O)N[C@@](C)(CC)C(=O)N[C@@H](CCC(N)=O)C(=O)N[C@H](CCC(N)=O)C(=O)NC(C)(C)C(=O)NC(C)(C)C(=O)N[C@@H](CCC(N)=O)C(=O)N[C@H](CC(C)C)C(=O)N[C@H](CO)CC(C)C (stereo not given in full) | 105% (inactive) and 6.63% (active) | 108% (inactive) and 70% (inactive) | 95.9% (inactive) and 14.5% (inactive) | 105% (inactive) and 13.1% (inactive) | 109% (inactive) and 30% (inactive) | 103% (inactive) and 39.8% (inactive) | 110% (inactive) and -35.4% (active) | 107% (inactive) and -8.99% (active) | 98.8% (inactive) and -22.2% (active) | 100% (inactive) and -45.7% (active) | 100% (inactive) and 22.1% (inactive) | 109% (inactive) and -30.3% (active) | 101% (inactive) and 14% (inactive) | 101% (inactive) and -17.8% (active) | 103% (inactive) and 17.3% (inactive) | 100% (inactive) and 5.16% (active) | 96.7% (inactive) and 16.1% (inactive) | 103% (inactive) and 32% (inactive) | 94.8% (inactive) and -6.76% (active) | 103% (inactive) and -23.3% (active)
